Data published in PubChem BioAssay (NCATS).
Results filed as inconclusive are left out. Entries that show only a call come without a potency. Active and inactive are the calls of the source. The call rests on the fitted dose curve; in most records, active means well fitted inhibition curve with a large enough effect; inconclusive means small, poorly fitted or top-dose-only effect; inactive means flat fitted curve, though single readings scatter.

test system: CP297; assay: qHTS profiling for inhibitors of Plasmodium falciparum proliferation (AID 504749); further: nearly all actives have a fitted effect of over 60% in size; conditions: P. falciparum in erythrocytes, SYBR Green DNA, 72 h; series mostly up to 28.7 µM
Outline: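 P. falciparum-infected erythrocytes (0.3% parasitemia, 2.5% hematocrit) incubated with compound 72 h at 37 C, 5% CO2. Parasite DNA detected by SYBR Green after lysis, overnight at room temperature; normalised to 0.29 uM artemisinin and DMSO.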
Potency means the concentration at half of the fitted maximal effect.

Compound | Potency
CCCCCCCCCCCCCCCC(=O)OC[C@H](O)[C@H]1OC[C@@H](O)[C@@H]1O | inactive
CCCCC(=O)OCC(=O)[C@]1(O)Cc2c(O)c3c(c(O)c2[C@H](OC2CC(NC(=O)C(F)(F)F)C(O)C(C)O2)C1)C(=O)c1c(OC)cccc1C3=O (stereo not given in full) | 1510 nM (active)
C[C@H]1OC(OC2C(O)[C@@H](O)C(OC3C(O)[C@@H](O)C(O)O[C@@H]3CO)O[C@@H]2CO)[C@H](O)C(O)C1N[C@H]1C=C(CO)[C@@H](O)[C@H](O)C1O (stereo not given in full) | inactive
CCN(CC)CC(=O)Nc1c(C)cc(C)cc1C | inactive
CC(=O)N[C@H]1[C@H](O[C@@H]2c3ccc(c(Cl)c3)Oc3cc4cc(c3O[C@@H]3O[C@H](CO)[C@@H](O)[C@H](O)C3C)Oc3ccc(cc3Cl)C[C@H]3NC(=O)[C@@H](N)c5ccc(O)c(c5)Oc5cc(O)cc(c5)[C@H](NC3=O)C(=O)N[C@H]4C(=O)N[C@H]3C(=O)N[C@@H]2C(=O)N[C@@H](C(=O)O)c2cc(O)cc(O[C@H]4O[C@H](CO)[C@@H](O)C(O)[C@@H]4O)c2-c2cc3ccc2O)O[C@H](CO)[C@@H](O)[C@@H]1O (stereo not given in full) | inactive
NC(=O)c1ncn(C2OC(CO)C(O)C2O)c1N (stereo not given) | inactive
C[C@H]1[C@@H](OC(=O)CCC(=O)O)OC2OC3(C)CC[C@H]4[C@H](C)CC[C@@H]1[C@@]24OO3 (stereo not given in full) | 4.8 nM (active)
CC1(Cn2ccnn2)[C@H](C(=O)O)N2C(=O)C[C@H]2S1(=O)=O (stereo not given in full) | inactive
CN(C)CC/C=C1\c2ccccc2COc2ccc(CC(=O)O)cc21 | inactive
CCCC(=O)O[C@]1(C(=O)COC(C)=O)CC[C@H]2C3C[C@H](F)C4=CC(=O)C=CC4(C)[C@@]3(F)[C@@H](O)CC21C (stereo not given in full) | inactive
OCCN1CC(O)C(O)C(O)C1CO (stereo not given) | inactive
COc1cc2c(cc1O)CCN[C@@]21CS[C@H]2c3c(OC(C)=O)c(C)c4c(c3C(COC1=O)N1C2C2c3c(cc(C)c(OC)c3O)CC([C@@H]1O)N2C)OCO4 (stereo not given in full) | 0.5 nM (active)
CC(CCC(=O)O)C1CCC2C3C(=O)C[C@@H]4CC(=O)CC[C@@]4(C)C3CC(=O)[C@]12C (stereo not given in full) | inactive
C[n+]1c2cc(N)ccc2cc2ccc(N)cc21 | 1350 nM (active)
O=C(OC[C@@H]1O[C@@](O)(COC(=O)c2cccnc2)[C@H](OC(=O)c2cccnc2)[C@H]1OC(=O)c1cccnc1)c1cccnc1 | inactive
O=[N+]([O-])O[C@H]1CO[C@H]2[C@@H]1OC[C@H]2O | inactive
COc1cccc(OC)c1C(=O)NC1C(=O)N2C1SC(C)(C)C2C(=O)O (stereo not given) | inactive
NC[C@@H]1O[C@H](OC2[C@@H](CO)O[C@@H](OC3[C@H](O)[C@H](N)C[C@H](N)[C@H]3OC3O[C@H](CO)[C@@H](O)[C@H](O)[C@@H]3N)[C@H]2O)C(N)[C@H](O)[C@@H]1O (stereo not given in full) | inactive
Cc1ccc(S(=O)(=O)NC(=O)NC(C)Cc2ccccc2)cc1 (stereo not given) | inactive
OCCOC[C@H]1O[C@H](OCCO)[C@H](OCCO)[C@@H](OCCO)[C@@H]1OCCO (tested in a mixture with another compound) | inactive

Compound | Potency
C[S+](C)CC[C@H](N)C(=O)O | inactive
CC[C@@H]1/C=C(\C)C[C@H](C)C[C@H](OC)[C@H]2O[C@@](O)(C(=O)C(=O)N3CCCC[C@H]3C(=O)O[C@H](/C(C)=C/[C@@H]3CC[C@H](Cl)[C@H](OC)C3)[C@H](C)[C@@H](O)CC1=O)[C@H](C)C[C@@H]2OC | inactive
NC(=O)C1CC2(NC(=O)NC2=O)c2cc(F)ccc2O1 (stereo not given) | inactive
CN1[C@@H]2CC[C@@H]1CC(OC(=O)[C@H](CO)c1ccccc1)C2 (stereo not given in full) | inactive
CC[C@@]1(O)C[C@H](O[C@H]2C[C@@H](N(C)C)[C@@H](O[C@H]3C[C@@H](O)[C@@H](O[C@H]4CCC(=O)[C@@H](C)O4)[C@@H](C)O3)[C@@H](C)O2)c2c(cc3c(c2O)C(=O)c2c(O)cccc2C3=O)[C@H]1C(=O)OC | 953 nM (active)
CCCCCCCCCCCC(=O)OCC(O)C1OCC(O)C1O (stereo not given) | inactive
C/C1=C2/[N-]C(C(CC(N)=O)[C@@]2(C)CCC(=O)NCC(C)OP(=O)([O-])O[C@H]2[C@@H](O)[C@@H](n3cnc4cc(C)c(C)cc43)O[C@@H]2CO)[C@]2(C)N=C(/C(C)=C3N=C(/C=C4N=C1C(CCC(N)=O)C\4(C)C)[C@@H](CCC(N)=O)[C@]\3(C)CC(N)=O)[C@@H](CCC(N)=O)[C@]2(C)CC(N)=O.CC(=O)O.[Co] (stereo not given in full) | inactive
CC1(C)OC[C@@H]2O[C@@]3(C(=O)O)OC(C)(C)O[C@@H]3[C@@H]2O1 | inactive
Cc1ccccc1N1C(=O)c2cc(N)ccc2N/C1=C\F | inactive
CCC(C(=O)O)C1OC(C(C)C(O)C(C)C(=O)C(CC)C2OC3(C=CC(O)C4(CCC(C)(C5CCC(O)(CC)C(C)O5)O4)O3)C(C)CC2C)C(C)CC1C (stereo not given) | 135 nM (active)
O=C1C(I)=CC(=C(c2cc(I)c(O)c(I)c2)c2ccccc2C(=O)O)C=C1I | inactive
NC(=O)NC(CCC(=O)O)C(=O)O (stereo not given) | inactive
COC1CC2CCC(C)[C@](O)(O2)C(=O)C(=O)N2CCCCC2C(=O)OC(C(C)CC2CCC(O)C(OC)C2)CC(=O)C(C)/C=C(/C)C(O)C(OC)C(=O)C(C)CC(C)C=CC=C/C=C\1C (stereo not given in full) | 4260 nM (active)
CC(=O)OCC(=O)[C@@]1(O)CCC2C3C[C@H](C)C4=CC(=O)C=CC4(C)C3C(O)CC21C (stereo not given in full) | inactive
CN[C@H](C)CCC=C(C)C | 601 nM (active)
CC1(C)C2CC[C@]1(C)[C@@H](O)C2 | inactive
OCC1O[C@H](Oc2ccc(O)cc2)C(O)C(O)C1O (stereo not given in full) | inactive
Nc1nc(F)nc2c1ncn2[C@@H]1O[C@H](CO)[C@@H](O)[C@H]1O | inactive
CC1OC(OC2CCC3(C)C(CCC4C3CC(O)C3(C)C(C5=CC(=O)OC5)CCC43O)C2)CC(O)C1OC1CC(O)C(OC2CC(O)C(OC3OC(CO)C(O)C(O)C3O)C(C)O2)C(C)O1 (stereo not given) | inactive
CC1OC(OCC2OC(Oc3c(-c4ccc(OCCO)c(OCCO)c4)oc4cc(OCCO)cc(O)c4c3=O)C(O)C(O)C2O)[C@@H](O)C(O)C1O (stereo not given in full) | inactive
